Results filed as inconclusive are left out. Calls of active or inactive are those of the source. The call rests on the fitted dose curve; in most records, active means well fitted cell-killing curve with a large enough effect; inconclusive means small, poorly fitted or top-dose-only effect, or effect the other way; inactive means no such curve, though single readings can be large or run the other way.

Experiment [1] can be described thus: Quantitative High-Throughput drug screen in 47 multiple myeloma cell lines against the NCATS MIPE library collection: XG6_PLB cell viability assay (AID 1919865). Further: nearly all actives have a fitted effect of over 40% in size. In short, it runs like this:
(§1)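 qHTS format: cells plated (500/well), pin-dosed with MIPE 4.0 compounds, kept 48 h at 37 °C. Readout was CellTiter-Glo luminescence, median RLU.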

Experiment [2] can be described thus: Quantitative High-Throughput drug screen in 47 multiple myeloma cell lines against the NCATS MIPE library collection: XG1_PLB cell viability assay (AID 1919866). Further: nearly all actives have a fitted effect of over 35% in size. The procedure, abridged: as §1
Experiment [3] is described as follows: Quantitative High-Throughput drug screen in 47 multiple myeloma cell lines against the NCATS MIPE library collection: VP6_DJ cell viability assay (AID 1919867). Further: nearly all actives have a fitted effect of over 40% in size. The procedure, abridged:
as §1

Experiment [4] can be described thus: Quantitative High-Throughput drug screen in 47 multiple myeloma cell lines against the NCATS MIPE library collection: UTMC2_PLB cell viability assay (AID 1919868). Further: nearly all actives have a fitted effect of over 55% in size. To be noted: CellTiter-Glo ATP luminescence, 48 h; viability (% of DMSO control): at 45.8 µM (top of the series). The procedure, abridged: as §1
A short description of experiment [5]: Quantitative High-Throughput drug screen in 47 multiple myeloma cell lines against the NCATS MIPE library collection: PE2_PLB cell viability assay (AID 1919869). Further: nearly all actives have a fitted effect of over 35% in size. The procedure, abridged:
as §1

Experiment [6] can be described thus: Quantitative High-Throughput drug screen in 47 multiple myeloma cell lines against the NCATS MIPE library collection: OPM2_DSMZ cell viability assay (AID 1919872). Further: nearly all actives have a fitted effect of over 30% in size. The procedure, abridged:
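Primary qHTS used for cherry-picking: cells at 500/well, library compounds for 48 h (37C, 5% CO2), luminescent ATP assay.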

Experiment [7] is described as follows: Quantitative High-Throughput drug screen in 47 multiple myeloma cell lines against the NCATS MIPE library collection: PCM6_Riken cell viability assay (AID 1919870). Further: nearly all actives have a fitted effect of over 30% in size. The procedure, abridged: as §1
Experiment [8] is described as follows: Quantitative High-Throughput drug screen in 47 multiple myeloma cell lines against the NCATS MIPE library collection: RPMI8226_ATCC cell viability assay (AID 1919871). Further: nearly all actives have a fitted effect of over 30% in size. The procedure, abridged: as §1
Experiment [9] can be described thus: Quantitative High-Throughput drug screen in 47 multiple myeloma cell lines against the NCATS MIPE library collection: KMS11_JCRBsus cell viability assay (AID 1919873). Further: nearly all actives have a fitted effect of over 50% in size. In short, it runs like this: as §1
Experiment [10] in a line: Quantitative High-Throughput drug screen in 47 multiple myeloma cell lines against the NCATS MIPE library collection: KMS28BM_JCRB cell viability assay (AID 1919874). Further: nearly all actives have a fitted effect of over 35% in size. In short, it runs like this: as §1
Potency means the concentration at half of the fitted maximal effect.

As to `C[C@H]1CCCC=CC2C[C@H](O)C[C@@H]2[C@H](O)C=CC(=O)O1` (stereo partly specified), the Potency entry in experiment [1], in [2], in experiment [3], in [4] and in experiment [5] was “inactive” each time.
As for `O=C(N[C@@H](COc1ccc2[nH]c(=O)[nH]c2c1)c1ccccc1)c1cccn(Cc2ccc(F)c(F)c2)c1=O`, the Potency in experiment [1] was 18700 nM (active); in [2], 5260 nM (active). In addition, the Potency entry in experiment [6] was “inactive”.
Take `O=c1[nH]c2ccccc2n1C1CCN(Cc2ccc(-c3[nH]c4cc5ncnc5cc4nc3-c3ccccc3)cc2)CC1`: the Potency was 7430 nM (active) in experiment [1]; 7430 nM (active) in experiment [2]; 9350 nM (active) in experiment [3]; 13200 nM (active) in experiment [4]; 2350 nM (active) in experiment [5]; 13200 nM (active) in experiment [7]. Besides, the Potency in [8] was 13200 nM (active); in experiment [6] it was 18700 nM (active); in [9], 20900 nM (active); in experiment [10], 18700 nM (active).
Regarding `CC(C)(C)c1cc(C=C(C#N)C#N)cc(Br)c1O`, the Potency was 14800 nM (active) in [1]; 11800 nM (active) in [2]; 11800 nM (active) in experiment [3]; 5260 nM (active) in experiment [5]; 18700 nM (active) in [7].
Take `CCN1CCN(C(=O)Cc2ccc(Nc3ncc(F)c(Nc4ccc(C(=O)Nc5ccccc5Cl)cc4)n3)cc2)CC1`: the Potency in experiment [1] was 743 nM (active); in experiment [2], 1180 nM (active); in [3], 2640 nM (active); in experiment [4], 1320 nM (active); in [5] it was 7430 nM (active); in experiment [7], 2960 nM (active). The Potency in experiment [8] was 18700 nM (active); in [6], 6620 nM (active); in experiment [9], 743 nM (active); in experiment [10], 1870 nM (active).
Consider `CCN1C[C@]2(OC(=O)c3ccccc3NC(C)=O)CC[C@H](OC)[C@@]34[C@H]5CC6[C@@H](OC)C[C@](O)(C(C[C@@H]23)[C@@H]14)[C@@]5(O)[C@@H]6OC`, for which the Potency entry in experiment [1], in experiment [2], in [5], in experiment [7], in [8] and in [6] was “inactive” each time. Also, the Potency entry in [9] and in experiment [10] was “inactive” throughout.
As to `O=C(O)CNC(=O)c1c(O)c2ccccc2n(Cc2ccccc2)c1=O`, the Potency result in [1], in experiment [2], in experiment [5], in [7], in experiment [9] and in [10] was “inactive” throughout.
On to `Cc1ccccc1-n1c(Cn2ncc3c(N)ncnc32)nc2cccc(C)c2c1=O`, for which the Potency is 41.8 nM (active) in experiment [1]; 296 nM (active) in experiment [2]; 166 nM (active) in experiment [3]; 74.3 nM (active) in [4]; 296 nM (active) in [7]; 8330 nM (active) in experiment [8]. Besides, the Potency is 8330 nM (active) in [6] and 1050 nM (active) in [9].
On to `C[C@@H]1CC[C@@]2(OC1)O[C@H]1C[C@H]3[C@@H]4CC=C5C[C@@H](O[C@@H]6O[C@H](CO)[C@@H](O[C@@H]7O[C@@H](C)[C@H](O)[C@@H](O)[C@@H]7O)[C@H](O)[C@@H]6O[C@@H]6O[C@@H](C)[C@H](O)[C@@H](O)[C@@H]6O)CC[C@]5(C)[C@@H]4CC[C@]3(C)[C@@H]1[C@H]2C`, for which the Potency was 3720 nM (active) in experiment [1]; 2640 nM (active) in experiment [2]; 2960 nM (active) in experiment [3]; 2640 nM (active) in experiment [4]; 4690 nM (active) in [5]; 3320 nM (active) in experiment [7]. The Potency was 2350 nM (active) in experiment [8], 2090 nM (active) in experiment [6], 2350 nM (active) in [9] and 2960 nM (active) in experiment [10].
Consider `CC(C)[C@H]1C(=O)N[C@H](CO)Cc2c[nH]c3cccc(c23)N1C`, for which the Potency was 93.5 nM (active) in [1], 264 nM (active) in experiment [7] and 66.2 nM (active) in experiment [6]. In addition, the Potency result in experiment [2], in experiment [3] and in [9] was “inactive” throughout.
As for `COC(=O)[C@@H](N)CCCN=C(N)N[N+](=O)[O-]`, the Potency entry in experiment [1], in [2], in experiment [5], in [8], in experiment [6] and in experiment [9] was “inactive” throughout. Moreover, the Potency entry in experiment [10] was “inactive”.
`Cc1c(N)nc([C@H](CC(N)=O)NC[C@@H](N)C(N)=O)nc1C(=O)N[C@H](C(=O)N[C@@H](C)[C@H](O)[C@@H](C)C(=O)N[C@@H](C(=O)NCCc1nc(-c2nc(C(=O)NCCC[S+](C)C)cs2)cs1)[C@@H](C)O)C(O[C@H]1O[C@H](CO)[C@H](O)[C@@H](O)[C@@H]1O[C@H]1O[C@H](CO)[C@@H](O)[C@H](OC(N)=O)[C@H]1O)c1cnc[nH]1` (stereo partly specified): the Potency in [1] is 590 nM (active); in experiment [2], 209 nM (active); in experiment [3], 16600 nM (active); in experiment [4] it was 209 nM (active); in experiment [6], 2350 nM (active); in [10], 7430 nM (active). In addition, the Potency result in [7], in experiment [8] and in experiment [9] was “inactive” throughout.
For `Cc1ccccc1-n1c(Cn2cnc3c(N)ncnc32)nc2cccc(C)c2c1=O`, the Potency is 469 nM (active) in experiment [1]; 209 nM (active) in [2]; 187 nM (active) in [3]; 66.2 nM (active) in experiment [4]; 296 nM (active) in [5]; 1660 nM (active) in experiment [7]. The values for the Potency in [6] and in [10] were 1050 nM (active) and 372 nM (active), respectively.
Take `CC(=O)N(C)c1cccc(-c2ccnc3c(C(=O)c4cccs4)cnn23)c1`: the Potency result in [1], in [2], in experiment [5], in experiment [7], in experiment [6] and in experiment [10] was “inactive” throughout. Besides, the Potency in [9] was 18700 nM (active).
As to `CC(O)=C(C#N)C(=O)Nc1cc(Br)ccc1Br`, the Potency result in [1], in experiment [2] and in experiment [6] was “inactive” in each case. Moreover, the Potency in [3] is 2960 nM (active); in [7] it was 1320 nM (active); in experiment [8] it was 11800 nM (active).
As to `O=C1CCC[C@@H]2[C@H]3CCCN4CCC[C@@H](CN12)[C@@H]34`, the Potency result in experiment [1], in experiment [2], in [4], in [5], in [7] and in experiment [6] was “inactive” in each case. The Potency result in experiment [9] and in [10] was “inactive” throughout.

The record behind these values is PubChem BioAssay (NCATS).
